Test results taken from PubChem BioAssay AID1159580 (chemical genetic matrix, 2015).
Where “and” joins values, the source holds several entries; their conditions need not be identical. Identical values can stand only once. Out of some 5,500 compounds screened, about 2,000 (36%) were called active. Another 18% or so got no clear call; they are omitted. Cut-off read from the data, not from the text of the source: active = normalized growth mostly below about 0.91 (no sharp cut-off); inconclusive = no clear call, values can overlap the other calls; inactive = mostly above about 0.92. The list shows a part of the results.

Test: chemical genetic growth profiling, strain panel (AID 1159580);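 note: tested at 20 µM; growth read once vehicle control cultures reached saturation at 30 °C; 1 = growth at the plate median or of vehicle wells; lower values mean less growth of the strain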
Settings: S. cerevisiae deletion strains, growth OD

Measured: normalized growth

COc1ccc2c3c([nH]c2c1)C(C)=NCC3
inactive: locus YAL013W, strain DEP1, hits give low values 1.01 | locus YAL021C, strain ccr4, hits give low values 0.997 | locus YAL026C, strain drs2, hits give low values 1.02 | locus YAL030W, strain snc1, hits give low values 1.01 | locus YBL061C, strain skt5, hits give low values 1.01 | locus YBR009C, strain hhf1, hits give low values 0.989 | locus YBR021W, strain FUR4, hits give low values 1.01 | locus YBR023C, strain chs3, hits give low values 0.999 | locus YBR171W, strain sec66, hits give low values 1.01 | locus YBR229C, strain ROT2, hits give low values 1 | locus YBR231C, strain swc5, hits give low values 0.997 | locus YBR279W, strain paf1, hits give low values 1.01 | locus YCL016C, strain dcc1, hits give low values 1 | locus YCL029C, strain bik1, hits give low values 0.984 | locus YCL069W, strain vba3, hits give low values 1.01 | locus YCR088W, strain abp1, hits give low values 1.01 | locus YDL005C, strain med2, hits give low values 0.99 | locus YDL035C, strain GPR1, hits give low values 1.02 | locus YDL040C, strain nat1, hits give low values 0.986 | locus YDL074C, strain BRE1, hits give low values 1 | locus YDL101C, strain DUN1, hits give low values 1.01 | locus YDL134C, strain PPH21, hits give low values 1 | locus YDL185W, strain tfp1, hits give low values 0.975 | locus YDL192W, strain arf1, hits give low values 0.993 | locus YDR001C, strain nth1, hits give low values 1.02 | locus YDR069C, strain doa4, hits give low values 0.992 | locus YDR101C, strain arx1, hits give low values 0.986 | locus YDR137W, strain rgp1, hits give low values 1.01 | locus YDR150W, strain NUM1, hits give low values 1.01 | locus YDR159W, strain sac3, hits give low values 1 | locus YDR162C, strain NBP2, hits give low values 1 | locus YDR195W, strain ref2 0.954 | locus YDR297W, strain sur2, hits give low values 0.991 | locus YDR318W, strain mcm21, hits give low values 0.983 | locus YDR334W, strain swr1, hits give low values 1.01 | locus YDR335W, strain msn5, hits give low values 1.01 | locus YDR388W, hits give low values 0.983 | locus YDR392W, strain spt3, hits give low values 1.01 | locus YDR502C, strain sam2, hits give low values 0.989 | locus YEL003W, strain gim4, hits give low values 1 | locus YEL037C, strain rad23, hits give low values 1 | locus YEL061C, strain CIN8 (second series), hits give low values 1.03 | locus YEL061C, strain CIN8, hits give low values 1.01 | locus YER015W, strain faa2, hits give low values 0.988 | locus YER016W, strain bim1, hits give low values 1 | locus YER110C, hits give low values 0.981 | locus YER111C, strain swi4, hits give low values 0.993 | locus YER155C, strain BEM2 (second series), hits give low values 0.98 | locus YER155C, strain BEM2, hits give low values 1.01 | locus YER167W, strain BCK2, hits give low values 1.01 | locus YFR010W, strain ubp6, hits give low values 0.999 | locus YGL078C, strain dbp3, hits give low values 0.987 | locus YGL086W, strain mad1, hits give low values 0.991 | locus YGL167C, strain pmr1, hits give low values 0.993 | locus YGL173C, strain kem1, hits give low values 0.984 | locus YGL227W, strain vid30, hits give low values 1 | locus YGL240W, strain doc1, hits give low values 1.01 | locus YGL248W, strain PDE1, hits give low values 1 | locus YGL253W, strain hxk2, hits give low values 1.03 | locus YGR078C, strain PAC10, hits give low values 1 | locus YGR135W, strain pre9, hits give low values 0.988 | locus YGR229C, strain SMI1, hits give low values 1.03 | locus YGR252W, strain gcn5, hits give low values 0.963 | locus YHR013C, strain ard1, hits give low values 0.948 | locus YHR027C, strain rpn1, hits give low values 1.01 | locus YHR030C, strain SLT2, hits give low values 1.01 and 0.978 | locus YHR079C, strain IRE1 (second series), hits give low values 0.992 | locus YHR079C, strain IRE1, hits give low values 1 | locus YHR094C, strain hxt1, hits give low values 0.991 | locus YHR129C, strain ARP1, hits give low values 0.999 | locus YHR142W, strain chs7, hits give low values 1.01 | locus YHR200W, strain rpn10, hits give low values 0.982 | locus YIL066C, strain RNR3, hits give low values 1.01 | locus YIL073C, strain SPO22, hits give low values 1.03 | locus YIL125W, strain kgd1, hits give low values 0.988 | locus YIR030C, strain dcg1, hits give low values 0.988 | locus YJL092W, strain hpr5, hits give low values 1.02 | locus YJL095W, strain BCK1 (second series), hits give low values 1 | locus YJL095W, strain BCK1, hits give low values 1.02 and 0.991 | locus YJL115W, strain asf1, hits give low values 0.994 | locus YJL129C, strain trk1, hits give low values 1.02 | locus YJL134W, strain LCB3, hits give low values 1 | locus YJL154C, strain vps35, hits give low values 1 | locus YJL164C, strain tpk1, hits give low values 1 | locus YJL166W, strain qcr8, hits give low values 1 | locus YJL168C, strain set2, hits give low values 0.986 | locus YJL187C, strain SWE1 (second series), hits give low values 1.01 | locus YJL187C, strain SWE1, hits give low values 0.993 | locus YJR043C, strain POL32, hits give low values 0.982 | locus YJR066W, strain TOR1, hits give low values 0.929 | locus YJR075W, strain HOC1, hits give low values 1.01
